For assay [1], the target named is Retinoic acid receptor alpha (Homo sapiens) (UniProt P10276). Briefly: ATG_DR5_RAR_CIS: Attagene CIS-FACTORIAL HepG2 Assay for human Retinoic Acid Receptor Alpha (RARE), DR5 submotif (AID 2282934; active = hit-call score of the fitted dose curve at least 0.9, where 1 is the maximum; inactive = score below 0.9). The conditions noted are these: HepG2 Attagene cis-factorial RARE DR5 reporter, mRNA; actives raise or lower the signal. The method, boiled down: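 HepG2 cells transiently transfected with multiplexed reporter units; DR5 cis-element drives reporter through endogenous transcription factors. After 24 h dosing, reporter mRNA quantified by RT-PCR, fluorescent labeling, HpaI digestion and capillary electrophoresis; bidirectional fitting versus DMSO.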
Chain of Retinoic acid receptor alpha (Homo sapiens) (P10276 whole entry, looked up): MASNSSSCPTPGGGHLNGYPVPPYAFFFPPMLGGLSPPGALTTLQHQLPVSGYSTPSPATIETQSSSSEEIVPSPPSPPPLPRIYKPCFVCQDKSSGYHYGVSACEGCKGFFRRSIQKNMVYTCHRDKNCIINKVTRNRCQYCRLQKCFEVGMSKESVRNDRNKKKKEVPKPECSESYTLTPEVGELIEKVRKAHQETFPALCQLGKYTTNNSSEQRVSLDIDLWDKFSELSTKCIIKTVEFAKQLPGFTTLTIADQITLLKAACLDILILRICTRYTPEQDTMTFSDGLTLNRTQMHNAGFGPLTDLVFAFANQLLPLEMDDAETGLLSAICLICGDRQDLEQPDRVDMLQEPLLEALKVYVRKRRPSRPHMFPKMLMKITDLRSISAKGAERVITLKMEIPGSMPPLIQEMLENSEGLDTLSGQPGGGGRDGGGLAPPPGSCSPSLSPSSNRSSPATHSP

Assay [2] is described as follows: ATG_M_19_CIS: Attagene CIS-FACTORIAL HepG2 Assay for M19 Transcription Factor (Internal Marker) (AID 2282939; active = hit-call score of the fitted dose curve at least 0.9, where 1 is the maximum; inactive = score below 0.9). The settings on record: HepG2 Attagene CIS-FACTORIAL M19 internal marker reporter; actives raise or lower the signal. The gist of the method: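 Signals come from fluorescence of labelled reporter-specific PCR fragments resolved by capillary electrophoresis, following 24 h treatment of HepG2 cells transfected with cis-promoter reporter units; activity was fitted in both directions relative to DMSO.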

Assay [3] in a line: ATG_GRE_CIS: Attagene CIS-FACTORIAL HepG2 Assay for human Glucocorticoid Response Elements (GRE) (AID 2282947; active = hit-call score of the fitted dose curve at least 0.9, where 1 is the maximum; inactive = score below 0.9). The settings on record: HepG2 GRE cis-reporter, Attagene multiplex mRNA; actives raise or lower the signal. The gist of the method: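 Fluorescence intensity of reporter-specific cDNA fragments, separated by capillary electrophoresis, provides the signal. Constructs carry cis-regulating promoters in transiently transfected HepG2 liver cells; 24 h incubation; fitting is bidirectional against DMSO.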

Assay [4] can be described thus: ATG_TGFb_CIS: Attagene CIS-FACTORIAL HepG2 Assay for human Transforming Growth Factor (TGF) (AID 2282967; active = hit-call score of the fitted dose curve at least 0.9, where 1 is the maximum; inactive = score below 0.9). The conditions noted are these: HepG2 Attagene CIS TGFb reporter, mRNA transcription; actives raise or lower the signal. The gist of the method: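 Bidirectional fitting relative to DMSO gave the endpoint. Underlying data: reporter mRNA from HepG2 cells carrying transiently transfected cis-regulated reporter constructs, harvested 24 h after dosing and analyzed by RT-PCR and capillary electrophoresis.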

Assay [5] is described as follows: ATG_M_06_TRANS: Attagene TRANS-FACTORIAL HepG2 Assay for M06 Transcription Factor (Internal Marker) (AID 2282983). The conditions noted are these: HepG2 Attagene TRANS M06 internal marker reporter. The method, boiled down:
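Human liver HepG2 cells bearing transiently transfected chimeric NR-GAL4 reporter units were treated with chemicals for 24 h. Total RNA was reverse-transcribed, reporter sequences amplified and labelled, then quantified by capillary electrophoresis. Activity was fitted upward relative to DMSO.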

Assay [6] deals with Retinoic acid receptor RXR-alpha (Homo sapiens) (UniProt P19793). Briefly: ATG_RXRa_TRANS: Attagene TRANS-FACTORIAL HepG2 Assay for human Retinoid X Receptor alpha (RXRa) (AID 2283012). The gist of the method: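 Measures exogenous chimeric NR-GAL4 activity in transfected HepG2 liver cells after 24 h of dosing. Induced reporter mRNA was detected by RT-PCR with capillary electrophoresis, and gain of signal was analysed against DMSO.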
Chain of Retinoic acid receptor RXR-alpha (Homo sapiens) (P19793 whole entry, looked up, the tested form may be a part): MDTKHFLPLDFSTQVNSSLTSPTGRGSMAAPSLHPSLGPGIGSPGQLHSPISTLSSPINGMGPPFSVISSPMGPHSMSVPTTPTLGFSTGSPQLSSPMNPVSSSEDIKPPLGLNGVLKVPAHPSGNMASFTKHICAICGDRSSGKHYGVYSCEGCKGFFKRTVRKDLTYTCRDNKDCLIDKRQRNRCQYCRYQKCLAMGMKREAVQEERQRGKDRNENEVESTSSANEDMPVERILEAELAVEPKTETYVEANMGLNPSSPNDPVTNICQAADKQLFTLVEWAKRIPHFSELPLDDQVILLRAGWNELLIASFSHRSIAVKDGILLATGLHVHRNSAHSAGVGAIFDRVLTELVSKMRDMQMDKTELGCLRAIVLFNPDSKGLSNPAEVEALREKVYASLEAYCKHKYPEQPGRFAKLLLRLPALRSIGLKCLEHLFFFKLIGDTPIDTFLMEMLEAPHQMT

The target in assay [7] is human Retinoid X Receptor beta (RXRb), RXRB (gene 6257) (UniProt P28702). Briefly: ATG_RXRb_TRANS: Attagene TRANS-FACTORIAL HepG2 Assay for human Retinoid X Receptor beta (RXRb) (AID 2283013). The gist of the method:
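Chimeric receptor-Gal4 activity was assessed in transiently transfected human HepG2 cells after 24 h exposure. Transcripts from GAL4-UAS reporters were quantified by fluorescent RT-PCR and capillary electrophoresis, with DMSO as negative control and baseline.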

Assay [8] can be described thus: TOX21_p53_BLA_p2_viability: Viability Assessment in the Tox21 HCT-116 p53 Agonism Beta-lactamase Assay, Phase 2 (AID 2283591).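 Also: compound exposure lasted 16 h at 37 °C; actives lower the ATP signal meaning cytotoxicity.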 The gist of the method:
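HCT116 p53-bla cells, 4000/well, dosed after 5 h plating (217-fold dilution of DMSO stocks) and incubated 16 h at 37C. Viability taken as cellular ATP by CellTiter-Glo luminescence after 30 min RT; signal loss marks cytotoxicity.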

Assay [9] deals with Cellular tumor antigen p53 (Homo sapiens) (UniProt P04637). Briefly: TOX21_p53_BLA_p2_ratio: Tox21 HCT-116 p53 Agonism Beta-lactamase Assay, Ratio, Phase 2 (AID 2283592). The method, boiled down: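 Cleaved-to-uncleaved substrate ratio (460 vs 530 nm) measured in HCT116 cells with an inducible beta-lactamase reporter linked to p53 activity. Compounds incubated 16 h at 37C before 2 h room-temperature CCF4-AM loading.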
Chain of Cellular tumor antigen p53 (Homo sapiens) (P04637 whole entry, looked up): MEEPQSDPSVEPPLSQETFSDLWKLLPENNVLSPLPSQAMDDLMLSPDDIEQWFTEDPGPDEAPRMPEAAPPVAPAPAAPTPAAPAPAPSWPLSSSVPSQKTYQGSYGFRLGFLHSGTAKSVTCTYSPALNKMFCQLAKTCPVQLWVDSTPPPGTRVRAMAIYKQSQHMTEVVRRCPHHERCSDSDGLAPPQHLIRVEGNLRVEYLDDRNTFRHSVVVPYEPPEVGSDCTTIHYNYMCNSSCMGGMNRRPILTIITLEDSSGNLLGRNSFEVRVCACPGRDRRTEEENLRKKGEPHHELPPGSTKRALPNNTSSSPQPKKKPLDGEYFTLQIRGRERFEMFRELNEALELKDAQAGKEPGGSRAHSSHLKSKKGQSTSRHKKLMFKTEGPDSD

Assay [10] shares this target. In words: TOX21_p53_BLA_p3_ratio: Tox21 HCT-116 p53 Agonism Beta-lactamase Assay, Ratio, Phase 3 (AID 2283596). The method, boiled down:
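Cells were seeded at 4000/well, rested 5 h at 37C, then dosed with DMSO compound solutions (217-fold dilution) for 16 h. CCF4-AM substrate was loaded for 2 h at room temperature, and the 460/530 nm emission ratio was fitted for gain of signal versus DMSO.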

The target is the same in assay [11]. In words: TOX21_p53_BLA_p5_ratio: Tox21 HCT-116 p53 Agonism Beta-lactamase Assay, Ratio, Phase 5 (AID 2283599). The gist of the method:
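HCT-116 p53-bla cells (4000/well) plated 5 h, dosed with compound (217-fold DMSO dilution) for 16 h at 37 C; CCF4-AM substrate 2 h at room temperature. Activity is the 460/530 nm emission ratio (405 nm excitation), fitted in gain-of-signal direction versus DMSO.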

A short description of assay [12]: TOX21_p53_BLA_p5_viability: Viability Assessment in the Tox21 HCT-116 p53 Agonism Beta-lactamase Assay, Phase 5 (AID 2283600). The gist of the method:
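Viability is taken from cellular ATP content, measured by luciferase luminescence in the same wells after the beta-lactamase ratio read. Cells are seeded at 4000 per well and exposed to DMSO-dissolved compounds, diluted 217-fold, for 16 h.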

The target in assay [13] is Cellular tumor antigen p53 (Homo sapiens) (UniProt P04637). Briefly: TOX21_p53_BLA_p4_ratio: Tox21 HCT-116 p53 Agonism Beta-lactamase Assay, Ratio, Phase 4 (AID 2283601). The method, boiled down:
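HCT-116 p53 beta-lactamase reporter cells (4000/well) preincubated 5 h, then compound (217-fold dilution of DMSO stock) for 16 h at 37C. CCF4-AM substrate added 2 h at room temperature; 460/530 nm emission ratio fitted upward versus DMSO.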

In assay [14] the target is Hepatocyte nuclear factor 6 (Homo sapiens) (UniProt Q9UBC0). In words: ATG_HNF6_CIS: Attagene CIS-FACTORIAL HepG2 Assay for human Hepatocyte Nuclear Factor 6 (HNF6) (AID 2282952; active = hit-call score of the fitted dose curve at least 0.9, where 1 is the maximum; inactive = score below 0.9). The conditions noted are these: HepG2 Attagene cis-factorial HNF6 reporter transcription; actives raise or lower the signal. The gist of the method: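 Endogenous transcription factor activity in human HepG2 liver cells was captured through cis-regulated reporter constructs. After 24 h treatment, reporter mRNA was measured by RT-PCR with capillary electrophoresis, and activity was fitted in both directions relative to DMSO.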
Chain of Hepatocyte nuclear factor 6 (Homo sapiens) (Q9UBC0 whole entry, looked up): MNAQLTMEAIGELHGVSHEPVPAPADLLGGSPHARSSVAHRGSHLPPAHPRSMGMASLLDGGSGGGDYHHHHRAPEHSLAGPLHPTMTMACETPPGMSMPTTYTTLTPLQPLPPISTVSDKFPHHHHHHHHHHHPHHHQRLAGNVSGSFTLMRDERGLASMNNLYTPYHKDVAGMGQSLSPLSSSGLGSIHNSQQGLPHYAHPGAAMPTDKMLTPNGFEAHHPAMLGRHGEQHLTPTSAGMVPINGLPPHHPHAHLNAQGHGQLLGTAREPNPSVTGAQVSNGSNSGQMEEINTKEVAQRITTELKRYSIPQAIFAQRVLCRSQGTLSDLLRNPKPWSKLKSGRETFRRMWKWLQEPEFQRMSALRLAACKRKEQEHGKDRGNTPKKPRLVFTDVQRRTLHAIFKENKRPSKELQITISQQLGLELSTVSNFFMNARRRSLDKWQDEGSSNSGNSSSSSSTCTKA

Assay [15] can be described thus: ATG_PBREM_CIS: Attagene CIS-FACTORIAL HepG2 Assay for human Phenobarbital-responsive Enhancer Module (PBREM) (AID 2282955; active = hit-call score of the fitted dose curve at least 0.9, where 1 is the maximum; inactive = score below 0.9). The conditions noted are these: HepG2 PBREM cis-reporter, Attagene multiplexed transcription; actives raise or lower the signal. The gist of the method:
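Endogenous transcription factor activity was read from reporter transcripts in transiently transfected human HepG2 liver cells after 24 h dosing. RT-PCR products were fluorescently labelled, HpaI-cut and sized by capillary electrophoresis; activity fitted bidirectionally against DMSO baseline.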

Assay [16] can be described thus: ATG_M_32_TRANS: Attagene TRANS-FACTORIAL HepG2 Assay for M32 Transcription Factor (Internal Marker) (AID 2282984).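 Also: transcript level of a background control reporter unit measured by RT-PCR and capillary electrophoresis.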 The settings on record: HepG2 Attagene TRANS M32 internal marker reporter. The gist of the method: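 Internal-marker readout from a multiplexed transcription reporter panel. HepG2 cells were transfected with GAL4-UAS reporter units, treated 24 hours, and reporter transcript levels determined by fluorescence after RT-PCR and capillary separation.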

Assay [17] can be described thus: ATG_NF_kB_CIS: Attagene CIS-FACTORIAL HepG2 Assay for human Nuclear Factor Kappa B (NF-kB) (AID 2282991; active = hit-call score of the fitted dose curve at least 0.9, where 1 is the maximum; inactive = score below 0.9). The settings on record: HepG2 Attagene cis-factorial NF-kB reporter mRNA; actives raise or lower the signal. The gist of the method:
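Readout is reporter transcript level, gain or loss versus DMSO, measured 24 h post-dose via RT-PCR, fluorescent labelling and capillary electrophoresis. Human HepG2 liver cells carried transiently transfected CIS reporter constructs reflecting endogenous factors.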

Assay [18] addresses X-box-binding protein 1 (Homo sapiens) (UniProt P17861). Briefly: ATG_Xbp1_CIS: Attagene CIS-FACTORIAL HepG2 Assay for human X-box Binding Protein 1 (XBP1) (AID 2282972; active = hit-call score of the fitted dose curve at least 0.9, where 1 is the maximum; inactive = score below 0.9). The settings on record: HepG2 XBP1 cis-element reporter, Attagene multiplex; actives raise or lower the signal. The method, boiled down: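 Read-out: fluorescent reporter mRNA fragments resolved by capillary electrophoresis after RT-PCR. Human HepG2 liver cells carried transfected cis-promoter reporter units and were exposed to chemicals for 24 hours. Gain or loss of signal fitted relative to DMSO baseline.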

Assay [19] deals with Hepatocyte nuclear factor 4-alpha (Homo sapiens) (UniProt P41235). Briefly: ATG_HNF4a_TRANS: Attagene TRANS-FACTORIAL HepG2 Assay for human Hepatocyte Nuclear Factor 4 alpha (HNF4a) (AID 2282982). The conditions noted are these: HepG2 HNF4a transactivation reporter, mRNA readout. The gist of the method: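 Endpoint reflects transcriptional activation of a GAL4-UAS reporter by an HNF4a-GAL4 chimera in transfected HepG2 cells, 24 h post-dosing. Fluorescence from RT-PCR products separated by capillary electrophoresis; DMSO baseline.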
Chain of Hepatocyte nuclear factor 4-alpha (Homo sapiens) (P41235 whole entry, looked up, the tested form may be a part): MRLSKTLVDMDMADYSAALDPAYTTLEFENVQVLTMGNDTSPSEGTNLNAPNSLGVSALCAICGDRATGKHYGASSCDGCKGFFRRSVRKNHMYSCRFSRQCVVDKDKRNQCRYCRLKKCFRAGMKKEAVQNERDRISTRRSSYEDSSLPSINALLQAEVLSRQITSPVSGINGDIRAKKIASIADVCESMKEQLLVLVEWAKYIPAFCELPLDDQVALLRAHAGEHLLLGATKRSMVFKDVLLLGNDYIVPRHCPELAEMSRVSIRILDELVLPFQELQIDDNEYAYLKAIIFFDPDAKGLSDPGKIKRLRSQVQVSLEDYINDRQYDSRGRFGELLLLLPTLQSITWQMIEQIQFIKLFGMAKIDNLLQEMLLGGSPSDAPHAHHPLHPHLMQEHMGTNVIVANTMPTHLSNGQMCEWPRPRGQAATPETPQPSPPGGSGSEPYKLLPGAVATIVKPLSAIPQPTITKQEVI

Assay [20] can be described thus: ATG_MRE_CIS: Attagene CIS-FACTORIAL HepG2 Assay for human Metal Responsive Element (MRE) (AID 2282954; active = hit-call score of the fitted dose curve at least 0.9, where 1 is the maximum; inactive = score below 0.9). The settings on record: HepG2 MRE cis-reporter transcription, Attagene multiplex; actives raise or lower the signal. The gist of the method:
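Measured here is mRNA induction from an MRE cis-element reporter in HepG2 after 24 h, quantified by fluorescence of labelled RT-PCR products on capillary electrophoresis; gain- and loss-of-signal fits use DMSO as baseline.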

Records with an inconclusive call do not appear. Active and inactive are the calls of the source. The calls were made as follows, unless noted: active = hit-call score of the fitted dose curve at least 0.9, where 1 is the maximum; inconclusive = response in the unintended direction; inactive = score below 0.9.

Chain of human Retinoid X Receptor beta (RXRb), RXRB (gene 6257) (P28702 whole entry, looked up, the tested form may be a part): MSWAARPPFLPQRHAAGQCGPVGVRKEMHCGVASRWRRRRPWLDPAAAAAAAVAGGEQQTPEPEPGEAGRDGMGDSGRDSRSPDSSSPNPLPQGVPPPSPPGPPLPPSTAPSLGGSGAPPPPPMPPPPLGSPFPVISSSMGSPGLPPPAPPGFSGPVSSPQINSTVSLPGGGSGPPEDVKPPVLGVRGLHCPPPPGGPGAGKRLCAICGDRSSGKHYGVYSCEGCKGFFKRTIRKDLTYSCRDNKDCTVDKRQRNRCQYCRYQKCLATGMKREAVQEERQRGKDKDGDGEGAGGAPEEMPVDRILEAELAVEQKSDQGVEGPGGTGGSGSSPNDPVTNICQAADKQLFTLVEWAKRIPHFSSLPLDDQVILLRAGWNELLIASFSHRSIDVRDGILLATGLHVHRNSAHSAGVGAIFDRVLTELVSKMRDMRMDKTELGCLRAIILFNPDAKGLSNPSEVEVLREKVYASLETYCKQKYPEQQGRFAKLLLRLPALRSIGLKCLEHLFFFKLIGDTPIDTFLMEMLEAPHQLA
Chain of X-box-binding protein 1 (Homo sapiens) (P17861 whole entry, looked up, the tested form may be a part): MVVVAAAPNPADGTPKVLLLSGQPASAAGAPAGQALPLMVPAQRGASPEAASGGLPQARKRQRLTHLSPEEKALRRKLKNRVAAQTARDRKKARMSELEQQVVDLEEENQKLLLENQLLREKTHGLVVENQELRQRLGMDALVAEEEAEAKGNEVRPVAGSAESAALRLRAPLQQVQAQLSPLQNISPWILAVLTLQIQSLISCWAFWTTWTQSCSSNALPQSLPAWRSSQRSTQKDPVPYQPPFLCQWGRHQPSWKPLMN

For orientation: AC50 means the concentration at which the activity in the assay is half-maximal. With `COc1c2occc2cc2ccc(=O)oc12`, the molecule was classed as inactive in assay [1], in [2], in assay [3], in [4], in [5] and in assay [6]. Also, the call in assay [8], in [9], in [10], in [11], in assay [12] and in assay [13] was inactive. For the same molecule, the AC50 in assay [7] was 100 µM (active).

Turning to `Cc1ccccc1S(N)(=O)=O`, the outcome in assay [1], in assay [2], in [3], in assay [14], in [15] and in assay [4] was inactive. Further, the molecule was called inactive in [5], in [16], in assay [17], in assay [6], in assay [7] and in [8]. Further, the outcome in [9], in assay [10], in [11] and in [12] was inactive.

`O=C1NC(=O)[C@@H]2CC=CC[C@H]12`: the call in assay [1], in assay [2], in assay [3], in assay [14], in assay [15] and in assay [4] was inactive. The outcome in assay [18], in [19], in assay [5], in [6], in assay [7] and in assay [8] was inactive. Further, the result in [9], in assay [10], in [11], in assay [12] and in assay [13] was inactive.

In the case of `CO[Si](CCCNCCN)(OC)OC`, the outcome in assay [1], in [2], in assay [19], in assay [5] and in [16] was inactive.

`CC(C)=CCOC(=O)c1ccccc1`: the molecule was called inactive in assay [1], in [2], in [3], in [14], in assay [20] and in assay [4]. The call in assay [5], in assay [16], in [17], in assay [6], in assay [7] and in assay [8] was inactive. For the same molecule, the outcome in [9], in assay [11], in assay [12] and in [13] was inactive.

The values are drawn from PubChem BioAssay (EPA / NIEHS).
